Screening data deposited in PubChem BioAssay by The Scripps Research Institute Molecular Screening Center.
The list is not random: actives were taken first. Their share in the collection is about 3.4%.
MITF primary: inhibitors of human MITF | AID 1259374 | AlphaScreen MITF homodimerization, bead proximity signal | 0.91% of 650,000 active | O75030 | inhibition, % at 2.6 µM; in the data active = inhibition above about 50%;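 also: 0% = vehicle wells with protein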
GPR151 activ: activates the human receptor GPR151. activation, % at 11.2 µM. Q8TDV0. 1% of 650,000 active. PathHunter beta-arrestin GPR151 cells, luminescence; in the data active = activation above about 4.9%;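 also: 0% = median of compound wells and 100% = cells with positive control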
Target sequence (Q8TDV0 whole entry, looked up): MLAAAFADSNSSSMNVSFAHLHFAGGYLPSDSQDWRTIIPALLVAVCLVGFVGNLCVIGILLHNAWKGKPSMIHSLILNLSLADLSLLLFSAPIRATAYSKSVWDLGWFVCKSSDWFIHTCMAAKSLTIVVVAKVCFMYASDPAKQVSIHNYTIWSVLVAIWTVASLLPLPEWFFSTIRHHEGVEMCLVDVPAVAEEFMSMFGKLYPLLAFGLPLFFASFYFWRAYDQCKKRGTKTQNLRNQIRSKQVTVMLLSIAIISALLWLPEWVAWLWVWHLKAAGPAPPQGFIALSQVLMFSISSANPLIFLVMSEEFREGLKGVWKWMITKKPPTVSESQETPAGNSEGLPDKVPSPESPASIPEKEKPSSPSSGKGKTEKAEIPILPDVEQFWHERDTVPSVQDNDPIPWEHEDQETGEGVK
TEAD-YAP block: TEAD-YAP interaction inhibition; HEK-TIYL cells, TEAD-Gal4/YAP UAS-luciferase luminescence; inhibition, % at 9.12 µM; 1.4% of 640,000 active; in the data active = inhibition above about 32%;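 also: 0% = median of test compound wells and 100% = reference inhibitor wells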
FBW7 activator: activators of human E3 ligase FBW7 | Q969H0 | AlphaScreen FBW7–phospho-cyclin E peptide binding, activator screen | normalized activity (activation), % at 26.1 µM | 0.13% of 650,000 active | AID 1259310; in the data active = normalized activity above about 1.9%;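 also: purified mutant Fbw7 with reduced substrate affinity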
Numbers without * were called inactive.

SMILES	MITF primary	GPR151 activ	TEAD-YAP block	FBW7 activator
CC(=O)Nc1ccc(NC(=O)c2ccc(-c3ccc(Br)cc3)o2)cc1	5	0	9	0
COc1cc(C=O)ccc1OCCc1ccccc1	6	-9	33*	0
CN1CCN(Cc2cc(Br)c3cccnc3c2O)CC1	89*	1	45*	-1
COc1ccc(/C=C2\N=C(c3cc(F)c(F)cc3Cl)OC2=O)c(OC)c1	15	-1	-5	0
COc1ccc(OC)c(N(CC(=O)Nc2ccc(F)cc2F)S(C)(=O)=O)c1	9	-2	-3	0
COc1cc(NS(=O)(=O)c2ccc(N3C(=O)c4c(Cl)c(Cl)c(Cl)c(Cl)c4C3=O)cc2)ncn1	-13	1	0	0
COc1cc(C2C=C(c3ccccc3)Nc3ncnn32)cc(OC)c1OC (centres undefined)	11	0	61*	0
COC(=O)c1cc(S(=O)(=O)N2CCc3ccccc32)cn1C	15	3	0	0
Cc1ccc(N2C(=O)C(CC(=O)Nc3cccc(F)c3)N(CC(C)C)C2=O)cc1 (centres undefined)	-15	-1	-7	1
Oc1c(C(c2ccc(Cl)cc2)N2CCCCC2)ccc2cccnc12 (centres undefined)	3	-1	71*	-2
c1cnc2ccc(Nc3nc(Nc4ccc(N5CCOCC5)cc4)c4ncn(-c5ccsc5)c4n3)cc2c1	-1	-2	38*	0
CSc1nnc2c(n1)OC(c1c(Cl)cccc1Cl)Nc1ccccc1-2 (centres undefined)	-3	1	0	0
CC(=O)Nc1cccc(NC(=O)c2cn(-c3ccc(C)c(C)c3)c(=O)c3ccccc23)c1	4	0	44*	0
CCOC(=O)C1=C(N)OC2=C(C(=O)CC(C)(C)C2)C1c1ccc(OC)c2ccccc12 (centres undefined)	8	0	-5	0
N[C@H]1CC[C@@H](C(=O)Nc2ccc3cnccc3c2)C1	7	0	36*	0
CN(C)CCNC(=O)c1cnc(N2CCN(c3ncccn3)CC2)c2ccccc12	5	2	6	0
O=C(N/N=C/c1ccc(O)c(O)c1)N/N=C/c1ccc(O)c(O)c1	95*	0	-3	0
CS(=O)(=O)N(CC(=O)N/N=C/c1cc(Cl)cc(Cl)c1O)c1ccccc1	8	1	58*	0
Cc1cccc(NC(c2cccc(C)n2)c2ccc3ccc(C)nc3c2O)n1 (centres undefined)	15	0	-17	0
COc1cc(CNc2ccc3ncc(-c4cccc(F)c4)n3n2)cc(OC)c1OC	11	0	0	0
c1nc2nc(N3CCN(Cc4ccc5c(c4)OCO5)CC3)nc(NCCN3CCOCC3)c2[nH]1	16	0	-4	0
Cc1ccccc1Oc1nc2c(C)cccn2c(=O)c1/C=C(\C#N)C(=O)NC1CCCC1	-8	1	32	0
CCOc1ccccc1/C=C1\N=C(c2ccc(C)cc2)OC1=O	12	0	-6	0
O=C1N[C@@H](Cc2c[nH]c3ccccc23)C(=O)N2CCN(C(=O)c3ccc4ccccc4c3)C[C@H]12	4	2	5	0
Cn1c(Nc2nc(Nc3ccc(N4CCOCC4)cc3)c3ncn(-c4ccccc4)c3n2)nc2ccccc21	2	-2	33*	0
SMILES	MITF primary	GPR151 activ	TEAD-YAP block	FBW7 activator
Cc1ccc(C2/C(=C(\O)c3ccc(F)cc3)C(=O)C(=O)N2CCCN2CCOCC2)cc1 (centres undefined)	-20	2	2	0
COc1ccc(NC(=O)CSc2nc3ccccc3nc2Cc2ccccc2OC)cc1Cl	-12	-1	11	0
CCOC(=O)/C=C(\Nc1ccc(C)cc1N)c1ccccc1	-10	-9	38*	0
CC(=O)c1ccc(NC(=O)CSc2nnc3ccc(-c4ccco4)nn23)cc1	-6	1	24	0
COc1ccc(C2CC(c3cccs3)=NN2C(=O)CSc2nnc(CNC(=O)COc3ccccc3)n2-c2ccccc2OC)cc1 (centres undefined)	3	1	32*	0
CCOc1ccc(OC(=O)c2ccc(C(=O)Oc3ccc(OCC)cc3)nc2)cc1	-12	-1	-6	0
CC(C)n1cnc2c(NCc3nc4ccccc4[nH]3)nc(Nc3ccc(-n4ccnc4)cc3)nc21	13	-1	46*	0
O=S(=O)(c1ccccc1)N1CCC(N2CCCCCC2)CC1	28	2	1	0
Oc1ccc(C=Nc2cccc3cnccc23)c(O)c1O	61*	2	8	-1
OCCNc1nc(Nc2ccccn2)nc2c1ncn2-c1ccsc1	-5	1	69*	0
CCCN(CCC)c1nc(N)ncc1[N+](=O)[O-]	5	-1	59*	0
Cc1ccc(C)c(S(=O)(=O)Oc2ccccc2C(=O)OCC(=O)Nc2cc(C)on2)c1	2	0	39*	0
Nc1ccc(Oc2ccc3ccccc3c2Cl)c(Cl)c1	10	2	-9	1
O=C(Nc1ccc2ncsc2c1)c1ccc(F)cc1	22	-5	-37	1
CCn1c(=O)n(CC(=O)Nc2ccc(OC)nc2)c2cccnc21	-11	0	-3	0
COC(=O)c1ccc(COC(=O)CNC(=O)c2ccccc2)cc1	10	1	6	0
O=C(Cn1cnc2sc3c(c2c1=O)CCC3)NCc1ccccc1	21	0	-62	0
CC(C)=NNC(=O)CNS(=O)(=O)c1ccc(C)cc1	2	0	12	0
CCCc1ccc(Oc2c(C(F)(F)F)oc3cc(O)ccc3c2=O)cc1	9	-1	65*	1
CC1(C)C=C(c2ccc(O)cc2O)CC(C)(C)N1	-17	0	4	0
OC(COc1ccccc1CNCC1CC1)CN1CCc2ccccc2C1 (centres undefined)	-5	-1	4	0
CC(C)N(Cc1nc(-c2ccccc2)no1)C(=O)c1ccccc1F	13	-1	11	1
Cc1ccccc1CN1CCN(Cc2cccc3ccccc23)CC1	79*	0	-6	0
COc1ccc(N(Cc2ccccc2)C(=O)c2nc(S(C)(=O)=O)ncc2Cl)cc1	6	0	98*	0
Cn1cc(C(=O)N/N=C/c2c[nH]c3ccccc23)c2ccccc21	2	0	37*	0
SMILES	MITF primary	GPR151 activ	TEAD-YAP block	FBW7 activator
CC(C)n1c(=S)[nH]c2c(sc3ccc([N+](=O)[O-])cc32)c1=O	-5	1	8	0
Cc1ccc(-c2nnc(SCC(=O)Nc3ccccc3)c3ccccc23)cc1S(=O)(=O)N1CCOCC1	9	2	-23	0
CCSC1=NSC2=NC(=O)/C(=C\c3ccc(Br)o3)C(=N)N12	83*	0	8	0
Cc1ccc2c(c1)N(S(=O)(=O)c1c(C)[nH]c(=O)[nH]c1=O)CCO2	8	0	4	0
CCCN(CCC)C1=CC(=[N+]2CCCC2)CC(C)(C)C1	-10	1	69*	0
COc1ccc(CCNc2nc(Nc3cccnc3)nc3c2ncn3-c2ccccc2)cc1	13	-1	37*	0
C=CCC1S/C(=N\N=C\c2cccc([N+](=O)[O-])c2)NC1=O (centres undefined)	9	0	5	2.3*
CC(C)CCNC(=O)CSc1nc(Nc2ccc3c(c2)OCO3)c2ccccc2n1	1	0	10	1
CC(C)n1cnc2c(NCc3nc4ccccc4[nH]3)nc(-c3ccc(N4CCOCC4)nc3)nc21	-1	-1	70*	0
